# Insulin prom up – MIN6 insulin promoter up-regulation | 190,000 tested, 0.3% active | z-score at 5 µM | AID 1625 | MIN6 insulin promoter-GFP reporter, high-content imaging; hits give high values;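 active = z-score above 3 at 5 µM with at least 500 cells counted in the well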
# INS promoter inh – TRM-6 insulin promoter activity inhibition; TRM-6 cells (human fetal islet line), insulin promoter-eGFP reporter, imaging; reporter expression induced with tamoxifen; 130,000 tested, 0.9% active; inhibition, % at 2 µM;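 active = inhibition above the mean plus 3 SD, with well images judged a real hit on visual review, cut at about 60% in these data, passing the limit was not always enough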
# WT yeast gro inh – growth inhibition of WT yeast, mitochondrial fusion screen; mitochondrial fusion phenotypic screen, WT strain; inhibition, % at 10 µM; 190,000 tested, 2.1% active; AID 1362; in the data active = inhibition above about 58%; tested in S. cerevisiae
# Autophagy HCS – modulators of autophagy; MEF GFP-LC3 puncta imaging; test concentration mostly 10 µM; calls only at 10 µM (by protocol); 190,000 tested, 0.98% active; AID 463193;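 active = percentage of spot-positive cells more than 3 SD above its plate mean, without a fluorescence outlier flag or 80% toxicity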
# Lmaj promast – reduces viability of Leishmania major promastigotes; resazurin fluorescence viability; inhibition, % at 10 µM; 200,000 tested, 9% active; AID 1063; in the data active = inhibition above about 50%;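 also: promastigotes grown with compound for 44 hours at 28 °C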
# Numbers stand for hits; . = inactive; / = not tested or not shown; + = active, no number. Hits are enriched below; roughly 11% of the tested compounds scored in any of these assays.
SMILES,Insulin prom up,INS promoter inh,WT yeast gro inh,Autophagy HCS,Lmaj promast
COc1ccc(C(CC(=O)NCc2ccccc2)Sc2n[nH]c(-c3ccccc3)n2)cc1 (stereo not given),.,/,.,.,.
Cc1ccc(CN(Cc2ccco2)C(=S)Nc2ccccc2C)cc1,.,/,.,.,.
C=CCNc1nc(Nc2ccc([N+](=O)[O-])cc2)nc(N2CCCC2)n1,.,.,.,.,81
O=C(NCCC1=CCCCC1)Nc1ccc2nsnc2c1,.,.,.,.,.
COc1cc2c(cc1NS(=O)(=O)N1CCCC1)oc1ccccc12,.,.,.,.,99.6
Cc1ccc(S(=O)(=O)Nc2ccc(O)c3ncccc23)cc1,.,/,.,.,99
CCCN1C(=O)/C(=C/c2ccc(N3CCOCC3)cc2)NC1=S,/,/,.,.,.
COc1ccc(NC(=O)NN(C(=O)c2ccccc2)C(C)(C)C)cc1,.,.,.,.,.
O=C(/C=C/c1ccc2ccccc2n1)c1cc(Br)ccc1O,4.36,/,/,/,/
Fc1cccc(NC(=S)NNc2c3ccccc3nc3ccccc23)c1,.,/,76,.,.
CCN(CC)C(=O)C1CCCN(Cc2ccc(F)c(F)c2)C1 (stereo not given),.,/,.,.,.
C/C(CCc1ccc2c(c1)OCO2)=N\N=C(/N)SC1CC(=O)N(c2ccc(Cl)cc2)C1=O (stereo not given),.,/,65,.,.
COc1ccc(OC)c(Nc2nc3nonc3nc2N2CCCC(C)C2)c1 (stereo not given),.,.,.,+,.
CCn1c(SCC(=O)N2CCN(c3ccccc3)CC2)nnc1-c1c[nH]c2ccccc12,.,/,.,.,58
Cc1cc(C(=O)NCC(=O)OCC(=O)NCCc2ccccc2)ccc1[N+](=O)[O-],.,.,.,.,.
Cc1ccc(NCC(=O)N/N=C\c2ccc([N+](=O)[O-])o2)cc1,.,/,.,.,100.1
CCN(CC)C(=O)NC1CC2CCCC(C1)N2Cc1ccccc1 (stereo not given),.,/,.,.,.
CCOC(=O)C1=c2/c(=C/c3ccncc3)c(N)c(C(=O)OC)n2C(=O)C(c2ccncc2)S1 (stereo not given),.,.,.,.,56
CCCc1cc(-c2n[nH]c(=S)n2C(C)c2ccccc2)cs1 (stereo not given),.,.,64,.,.
O=C(c1cccnc1)N1CCN(CCCc2ccccc2)CC1,.,.,.,.,80
COc1ccc(-c2cc(C(=O)N3CCN(c4ncccn4)CC3)c3ccccc3n2)c(OC)c1,.,.,59,.,.
CCCCCCC(=O)Nc1nc(C)c(-c2csc(Nc3ccc(Cl)cc3)n2)s1,.,.,.,.,52
CN(C)CCNC(=S)Nc1ccc(Br)cc1,.,.,.,.,.
Cc1cc(C)n(-c2ccc(OCC(=O)O)nn2)n1,3.3,.,.,.,.
O=C(O)c1cc([N+](=O)[O-])ccc1NCCO,.,.,.,.,56
SMILES,Insulin prom up,INS promoter inh,WT yeast gro inh,Autophagy HCS,Lmaj promast
Cc1ccccc1CN(C)CC(=O)Nc1ccccc1-c1ccccc1,.,.,78.9,.,.
CCOC(=O)c1c(CSc2ccc(C)cc2)n(C)c2cc(Br)c(O)c(CN(C)C)c12,.,/,.,.,71
O=C(CNC(=O)c1ccccc1Cl)OC1CCOC1=O (stereo not given),/,/,.,.,.
Cn1cc(/C=N/Nc2ccccc2)c2ccccc21,.,/,.,.,63
CC(C(=O)Nc1cccc(Br)c1)c1ccc([N+](=O)[O-])cc1 (stereo not given),.,.,.,.,51
Clc1cccc(OCCN2CCN(CCOc3cccc(Cl)c3)CC2)c1,.,.,.,.,99.3
CC1CCN(S(=O)(=O)N2CCC(C(=O)NCc3cccs3)CC2)CC1,.,/,.,+,.
O=C1c2ccccc2C(=O)N1CC(=O)N1c2ccccc2CCc2ccccc21,.,.,.,.,.
COc1ccc2c(c1)c1nc3ccccc3nc1n2Cc1ccc(OC(C)C)c(OC)c1,.,.,.,+,.
N/C(=N\NC(=O)c1sccc1OCc1ccc(Cl)cc1Cl)c1ccccn1,.,.,.,.,100
COc1ccc(S(=O)(=O)Nc2ccc(O)c(Sc3ncn[nH]3)c2)cc1,.,.,.,.,.
CCOCCCNS(=O)(=O)c1ccc(NC(=O)CN2C(=O)c3ccccc3C2=O)cc1,.,.,.,.,.
Cc1nc(OCc2c(C)noc2C)c2ccccc2n1,.,.,.,.,.
COC(=O)c1ccc(Cc2ccc(C(=O)OC)o2)o1,.,/,.,.,.
COc1ccc(CC(=O)OCC(=O)Nc2ccc3c(c2)OCO3)cc1,.,/,.,.,.
O=c1c2c(nc3c(-c4ccccc4)c[nH]n13)CCC2,.,.,.,.,.
COc1ccc(C(=O)C2CCCN(C(=O)c3ccoc3C)C2)cc1F (stereo not given),.,/,/,/,/
COc1ccc(CN2C(=O)c3ccccc3C2C(=O)NCc2cccnc2)c(OC)c1 (stereo not given),.,.,.,+,.
C=C(C)COc1ccc(-c2[nH]ncc2Oc2ccccc2OC)c(O)c1,.,.,.,.,54
CN1CCC(OC(=O)COc2ccc(F)cc2)CC1,.,.,.,.,.
Cn1c(=O)c2c(nc(N/N=C/c3cccs3)n2Cc2ccccc2)n(C)c1=O,.,/,.,.,.
CCOC(=O)Cn1c(=O)oc2cc(S(=O)(=O)Nc3cc(OCC)ccc3OCC)ccc21,.,/,/,.,71
CCOC(=O)c1c(Nc2ccc(Cl)cc2)sc(/C=C2\C=Nc3ccccc32)c1O,/,.,.,+,.
Nc1c(S(=O)(=O)c2ccccc2)c2nc3ccccc3nc2n1/N=C/c1cccc(O)c1,.,/,.,.,91
COc1cc(OC)cc(C(=O)Oc2c(CN3CCOCC3)cc(Cl)c3cccnc23)c1,.,/,/,/,/
SMILES,Insulin prom up,INS promoter inh,WT yeast gro inh,Autophagy HCS,Lmaj promast
CCOc1ccc(-n2nc3c(-n4ncc(C#N)c4N)nnc(C)c3c2C)cc1,/,.,/,.,.
Cc1cccc(OCC(=O)N2CCC(N3CCOCC3)CC2)c1,/,.,.,.,92
CC[n+]1c(C)sc2cc(OC)ccc21,.,.,.,.,.
CCNc1nc(NC(C)C)nc(N(n2cnnc2)S(=O)(=O)c2ccc(C)cc2)n1,.,.,.,.,58
O=C(Nc1ccc2c(c1)OCO2)c1cnccn1,.,.,.,.,.
COc1ccc(/C=C/C(=O)c2ccc(NC3=NCCCS3)cc2)cc1OC,.,.,.,.,100
O=C(CCc1nc2ccccc2n1-c1ccccc1)NCCO,.,.,.,.,56
Cc1ccc(NC(=O)C2(C)Cc3ccccc3C(=O)O2)cc1 (stereo not given),.,.,.,.,.
COc1ccccc1NC(=O)c1c(N=Cc2ccccc2O)cnn1C,.,/,.,.,.
CC(=O)c1cc(-c2ccccc2)n(CC(=O)N2CCCCC2)c1C,.,/,.,.,.
